SMILES strings stand for the structures. Among all 360,000 compounds or so, about 25,000 (6.9%) were called active. A call without a number means that no potency is given here. Not shown: some 9% with an inconclusive outcome. The call rests on the fitted dose curve; in most records, active means well fitted inhibition curve with a large enough effect; inconclusive means small, poorly fitted or top-dose-only effect; inactive means flat fitted curve, though single readings scatter. Only a selection was taken, and actives are over-represented in it overall.
Potency means the concentration at half of the fitted maximal effect.

Chain of Luciferin 4-monooxygenase (Photinus pyralis) (P08659 whole entry, looked up): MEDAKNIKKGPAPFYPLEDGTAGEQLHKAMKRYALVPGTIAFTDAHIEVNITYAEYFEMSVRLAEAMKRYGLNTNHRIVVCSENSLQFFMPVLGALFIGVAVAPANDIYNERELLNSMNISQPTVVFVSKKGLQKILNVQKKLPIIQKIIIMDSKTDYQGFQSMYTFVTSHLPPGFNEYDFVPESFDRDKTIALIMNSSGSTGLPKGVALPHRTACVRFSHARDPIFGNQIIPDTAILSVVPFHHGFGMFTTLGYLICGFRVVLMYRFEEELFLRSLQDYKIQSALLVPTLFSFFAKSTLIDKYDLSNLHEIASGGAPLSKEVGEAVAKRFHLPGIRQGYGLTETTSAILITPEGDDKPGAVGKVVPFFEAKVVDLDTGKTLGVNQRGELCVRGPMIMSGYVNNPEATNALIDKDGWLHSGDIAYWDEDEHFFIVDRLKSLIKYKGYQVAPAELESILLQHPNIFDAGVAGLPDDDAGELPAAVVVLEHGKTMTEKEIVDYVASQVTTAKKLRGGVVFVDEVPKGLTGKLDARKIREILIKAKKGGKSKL

The test concerns the target Luciferin 4-monooxygenase (Photinus pyralis) (UniProt P08659). Put plainly: qHTS profiling assay for firefly luciferase inhibitor/activator using purifed enzyme and Km concentrations of substrates (counterscreen for miR-21 project). Further: nearly all actives have a fitted effect of over 55% in size. Conditions: purified FLuc, luminescence inhibition; series mostly up to 57.5 µM. The method in brief:
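Purified P. pyralis luciferase, 10 nM final, with Km-level 10 uM D-luciferin and 10 uM ATP in 50 mM Tris acetate pH 7.5, 10 mM Mg acetate, 0.01% Tween-20, 0.05% BSA; 6-point qHTS titration about 60 µM downward; luminescence read.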
As to `COC1=C/C(=C/c2c(N)n3nc(CC(=O)N4CCOCC4)sc3nc2=O)C=CC1=O`, the Potency result was “inactive”.
Consider `Cc1ccc(C(=O)NC(=S)Nc2ccc(N3CCOCC3)cc2)cc1`, for which the Potency result was “inactive”.
Regarding `CC(C)(C)n1nc2c(c1NC(=O)c1cc3ccccc3o1)CSC2`, the Potency result is “inactive”.
On to `Cc1ccc(Cc2nc3ccccc3nc2SCC(=O)Nc2cccc(C(F)(F)F)c2)cc1`, for which the Potency entry was “inactive”.
Still for that read-out and setting: as for `COc1ccc2[nH]c(C(=O)N3CCN(C)CC3)c(C)c2c1`, the entry is “inactive”; as for `CCOC(=O)c1ccc(NC(=O)CC2C(=O)N(c3cccc(OC)c3)C(=O)N2C2CCCCC2)cc1` (stereo unspecified), “inactive”; as for `Cn1c(=NC(=O)c2ccco2)sc2cccc(F)c21`, 3.38 µM (active).
Take `CCN1CCN(CCCNC(=O)c2ccc3c(c2)sc2nc(-c4ccc(OC)cc4)cn23)CC1`: the Potency entry is “inactive”.
Same read-out and setting: for `CCOc1cccc(NC(=O)CC#N)c1` the value was “inactive”; for `COc1ccccc1C1=CC(=O)C[C@H](c2ccc(F)cc2)C1`, “inactive”; for `CCOc1cc(NC(=S)NCCCOC)c(OCC)cc1NC(=O)c1ccco1`, “inactive”.
As for `Cc1cccc(NC(=O)c2cccc(S(=O)(=O)N3CCCC3)c2)n1`, the Potency result was “inactive”.
The same measure, in the same setting: for `Cc1ccc(C)c(N2CCN(Cc3nnc(-c4ccccc4)o3)CC2)c1` the value was “inactive”; for `O=C(NCCc1ccc(Cl)cc1)c1ccc2nc(CCc3ccccc3)oc2c1`, “inactive”; for `CC1CCN(C(=O)COC(=O)c2cc(=O)[nH]c3ccccc23)CC1`, 10.7 µM (active).
Still for that read-out and setting: as for `COc1ccccc1OCc1ccc(C(=O)N2CCN(C)CC2)o1`, the entry is “inactive”; as for `O=C(CCc1ccccc1)Nc1ncc([N+](=O)[O-])s1`, 15.1 µM (active).
Same read-out and setting: for `Cc1ccc(-n2cnc3cc(C(=O)NCCC4=CCCCC4)ccc32)cc1Cl` the value was “inactive”.
As for `Cc1ccc(NC(=O)c2oc3ccc(S(=O)(=O)N4CCCCC4)cc3c2C)cc1Cl`, the Potency entry was “inactive”.
Same read-out and setting: for `COc1ccc(C(=O)O/N=C(\N)c2ccccn2)cc1[N+](=O)[O-]` the value was 12 µM (active).
On the same count and under the same terms, for `N/C(Cc1ccc([N+](=O)[O-])cc1)=N\OC(=O)C1CCCCC1` the value was “inactive”.
Consider `O=S(=O)(N1CCCCC1)N1CCNCC1`, for which the Potency result was “inactive”.
In the case of `COc1ccccc1-c1nn(Cc2ccccc2)cc1C(=O)N1CCN(c2ncccn2)CC1`, the Potency entry is “inactive”.
On the same count and under the same terms, for `Brc1ccc(-c2nnc(-c3ccccc3)o2)o1` the value was 6.01 µM (active); for `Cc1ccc(OCC(=O)Nc2ccc(NC(=O)c3cccs3)cc2)c(C)c1`, “inactive”; for `CC(C)(C)NS(=O)(=O)c1ccc(NC(=O)C2CCCO2)cc1` (stereo unspecified), “inactive”.
On the same count and under the same terms, for `CCOC(=O)c1sc(NC(=O)CSc2n[nH]c(CC)n2)nc1C` the value was “inactive”; for `COc1ccc(S(=O)(=O)Nc2cc(C)on2)cc1NC(C)=O`, “inactive”; for `COc1ccc2nc(Nc3nc(-c4ccncc4)cs3)sc2c1`, 1.51 µM (active).
On the same count and under the same terms, as for `CCN(C(=O)CSc1nnc2ccccn12)C1CCS(=O)(=O)C1` (stereo unspecified), the entry is “inactive”; as for `Cc1ccc(-c2nc(SCc3ccc(Br)cc3)n3[nH]c(=O)cc3n2)cc1`, “inactive”; as for `C=CCn1c(=O)c(C(=O)NCc2ccc3c(c2)OCO3)c(O)c2ccccc21`, “inactive”.
With `O=C(CC1N=C2c3ccccc3N=C(SCc3ccc(F)cc3)N2C1=O)NCc1cccs1` (stereo unspecified), the Potency result was “inactive”.
Take `COc1ccc(OC)c(CNC(=O)c2c3c(nc4ccccc24)C(=O)N(C2CCCCC2)C3)c1`: the Potency result is “inactive”.
Same read-out and setting: as for `C=CCSc1nsc(NC(=O)Nc2cccc(C(C)=O)c2)n1`, the figure is 15.1 µM (active).
The same measure, in the same setting: as for `COc1ccc(C(=O)C[n+]2ccc(N)c(C)c2C)cc1`, the entry is “inactive”.
As for `O=C(CSc1ncn[nH]1)NCc1ccc2c(c1)OCO2`, the Potency entry is “inactive”.
On the same count and under the same terms, for `CNS(=O)(=O)c1ccc(C(=O)NCC(=O)NCCc2ccc3c(c2)OCCO3)cc1` the value was “inactive”; for `O=C1CC2(CCN(C(=O)COc3ccc(F)cc3)CC2)Oc2ccccc21`, “inactive”.
For `O=C(NCC#CCSc1nnc(-c2cccc3ccccc23)o1)c1cccs1`, the Potency entry was “inactive”.
The same measure, in the same setting: as for `CSc1ccccc1-c1nnc(-c2ccc(Cl)cc2)o1`, the figure is 5.36 µM (active).
On the same count and under the same terms, for `CCOc1ccc(NC(=O)c2ccc(NC(=O)COC(=O)c3ccc(NC(=O)CC#N)cc3)cc2)cc1` the value was “inactive”; for `O=C(Nc1nncs1)c1cccc(S(=O)(=O)N2CCCCC2)c1`, “inactive”.
Still for that read-out and setting: for `Cc1[nH]c2c(C(=O)N3CCCC(CCC(=O)NCc4ccccc4F)C3)cccc2c1C` (stereo unspecified) the value was “inactive”; for `Cc1ccc(S(=O)(=O)CCC(=O)OCC(=O)NCCc2ccc(S(N)(=O)=O)cc2)cc1`, “inactive”.
With `O=C(NCCc1ccc(F)cc1)c1ccc2nccnc2c1`, the Potency is 8.49 µM (active).
On the same count and under the same terms, for `Cc1cccc(C2=N/C(=C/c3cccs3)C(=O)O2)c1` the value was 2.69 µM (active).
Consider `CCOc1ccc(NC(=O)Nc2ccc(N(C)C(C)=O)cc2)cc1`, for which the Potency result is “inactive”.
Consider `COc1ccc(Cn2cccc(NC(=O)Nc3ccc(C#N)cc3)c2=O)cc1`, for which the Potency result is “inactive”.
Still for that read-out and setting: for `COc1ccc(NC(=O)N2CCC(Cc3ccccc3)CC2)cc1` the value was 15.1 µM (active).
On the same count and under the same terms, as for `CC(=O)Nc1cccc(/C(C)=N/NC(=O)c2c(-c3ccccc3Cl)noc2C)c1`, the entry is “inactive”; as for `CCCCCOC(=O)c1ccc(N2C(=O)C3C4C=CC(C4)C3C2=O)cc1` (stereo unspecified), “inactive”; as for `O=C(/C=C/c1ccccc1)c1ccccc1O`, 3.38 µM (active).
In the case of `COCCNC(=O)COc1ccccc1C`, the Potency entry was “inactive”.
The same measure, in the same setting: for `CCOc1ccc(NC(=O)CN(C)C(=O)CSc2ccccc2)cc1OCC` the value was “inactive”; for `COc1ccc(CC(=O)NCC(=O)N/N=C/c2cc(Br)ccc2OC)cc1`, “inactive”.
Take `O=C(Cc1ccccc1)NNC(=O)C1CCN(c2ncccn2)CC1`: the Potency entry is “inactive”.
In the case of `CCOc1ccc(-n2c(SCC(=O)NCc3ccccc3)nc3n[nH]c(C)c3c2=N)cc1`, the Potency entry was “inactive”.
With `O=C(Cn1c(=O)n(Cc2ccccc2)c(=O)c2sc3ccccc3c21)Nc1ccccc1F`, the Potency result was “inactive”.
The same measure, in the same setting: as for `CSc1nn(Cc2cccc(C)c2)c(N)c1S(=O)(=O)c1ccccc1`, the entry is “inactive”.
Turning to `CCCCN1C(=O)CC(N2CCOCC2)C1=O` (stereo unspecified), the Potency entry is “inactive”.
In the case of `FC(F)(F)c1cccc(N/N=C/c2ccccc2)c1`, the Potency was 12 µM (active).
On the same count and under the same terms, as for `CCN(CCCNC(=O)Cn1ncc2c3ccccc3n(C)c2c1=O)Cc1ccccc1`, the entry is “inactive”.
The same measure, in the same setting: for `Cc1ccc(-n2nc3c(c2NC(=O)c2ccc4c(c2)OCO4)CSC3)c(C)c1` the value was “inactive”.
The same measure, in the same setting: as for `CN(CC(=O)Nc1cccc(F)c1)C(=O)CC1CCCC1`, the entry is “inactive”; as for `COc1cccc2[nH]c(C(=O)NCCc3ccccc3)cc12`, 23.9 µM (active); as for `O=C1C=C(c2cc(C(F)(F)F)cc(C(F)(F)F)c2)C[C@@H](c2ccc3c(c2)OCO3)C1`, “inactive”.
In the case of `CNC(=O)n1ccc(C(=O)N2CCCCC2)n1`, the activity change, negative = inhibition was 2.3% [at 2.3 µM] (inactive).
On to `CC(C)C(NC(=O)c1ccc(Cl)cc1)C(=O)O` (stereo unspecified), for which the Potency entry is “inactive”.
Regarding `CC(=O)N1c2ccc(S(=O)(=O)N3CCCCCC3)cc2CC1C(=O)NCc1ccccc1C` (stereo unspecified), the Potency result was “inactive”.
Take `CCOC(=O)c1ccc(NC(=O)c2nc[nH]c2C(=O)N[C@@H](CCCCNC(=O)OC(C)(C)C)C(=O)OC(C)(C)C)cc1`: the Potency entry was “inactive”.
As to `Cc1ccc2nc(NC(=O)c3nc(SCc4ccccc4F)ncc3Cl)sc2c1`, the Potency result is “inactive”.
On to `CC(NC(=O)CN(C)S(=O)(=O)c1ccc(F)cc1)C1CC2CCC1C2` (stereo unspecified), for which the Potency entry is “inactive”.
Regarding `COc1cc(-c2nn3c(-c4cccc(C)c4)nnc3s2)cc(OC)c1OC`, the Potency result is “inactive”.
As to `CCc1cc(=O)oc2c(C)c(OCC(=O)NCCN3CCOCC3)ccc12`, the Potency entry was “inactive”.
Regarding `CCCCN(CC)CCCNC(=O)Cn1ncc2c([nH]c3ccc(C)cc32)c1=O`, the Potency entry is “inactive”.
Same read-out and setting: as for `CCCc1cc(=O)oc2c(C)c(OCC(=O)Nc3ccccn3)ccc12`, the figure is 1.69 µM (active).
Same read-out and setting: for `O=C(NCc1cccc(Cl)c1)C1=CC=CN2CCS(=O)(=O)N=C12` the value was “inactive”.
Take `Cc1ccc(-c2nn(-c3ccccc3)cc2CN(Cc2ccccc2)C(=O)CCC(=O)O)o1`: the Potency entry was “inactive”.
Turning to `CCOc1ccc(C(=O)Nc2cccc(-c3ccc4nncn4n3)c2)cc1`, the Potency was 8.49 µM (active).
The same measure, in the same setting: for `COc1ccc(OC)c(CNC(=O)Cn2nc(C)c3c(C)n(-c4ccccc4)nc3c2=O)c1` the value was “inactive”; for `COc1ccc2c(c1)C(c1cccs1)=NNC(c1cccnc1)=N2`, “inactive”.
Same read-out and setting: for `Oc1ccc(C2Nc3cccc4cccc(c34)N2)cc1` the value was 16.9 µM (active); for `CCn1c2ccccc2c2cc(NC(=O)COc3ccc(C)cc3C)ccc21`, “inactive”.
On the same count and under the same terms, for `Cc1oc2ccc(O)c(CN3CCC(C)CC3)c2c1C(=O)Nc1ccccc1` the value was “inactive”; for `O=C(COC(=O)CCC(=O)c1cccs1)NCc1ccco1`, “inactive”.
Consider `Cc1cccc(C(CC(=O)NCC2(c3ccccc3)CCCC2)c2ccccc2)c1O` (stereo unspecified), for which the Potency result is “inactive”.
Consider `Cc1ccccc1-c1cc(C(=O)NCc2cccs2)n(CC2CC(c3cccnc3)=NO2)n1` (stereo unspecified), for which the Potency result was “inactive”.
On the same count and under the same terms, as for `COc1cccc(-c2cc(C(=O)N3CCN(c4ccccc4OC)CC3)no2)c1`, the entry is “inactive”.
For the compound `Cc1cc2ccccc2n1CCC(=O)O`, the Potency result was “inactive”.
In the case of `COC(=O)c1cc(NC(=O)CCS(=O)(=O)c2cc(Br)cc3c2N(C(=O)C2CC2)CC3)cc(C(=O)OC)c1`, the Potency entry is “inactive”.
On the same count and under the same terms, as for `COCCCNC(=O)c1ccc2c(c1)ncn2-c1ccccc1OC`, the entry is “inactive”.
In the case of `CC(C)(C)c1nc2ccccc2c(=O)n1N1C(=O)c2ccccc2C1=O`, the Potency entry is “inactive”.
For the compound `C/C(=N/NC(=O)c1cc(Cl)ccc1O)C12CC3CC(CC(C3)C1)C2`, the Potency was 15.1 µM (active).
The same measure, in the same setting: as for `COc1ccc(NC(=O)CCC(=O)Nc2nnc(C3CCCCC3)s2)cc1`, the entry is “inactive”; as for `O=C(Cc1cccs1)Nc1nnc(SCc2ccc(F)cc2)s1`, “inactive”.
For `COc1cccc(NC(=O)CSc2cc(=O)n(C)c3ccc(Cl)cc23)c1`, the Potency result was “inactive”.
The same measure, in the same setting: for `CCCc1cc(C(=O)Nc2ccc(Cl)cn2)cs1` the value was 0.478 µM (active).
On the same count and under the same terms, for `NC(=O)COc1ccc(NC(=O)c2ccccc2-c2ccccc2)cc1` the value was “inactive”; for `O=C(CSc1oc(-c2ccc(F)cc2)nc1S(=O)(=O)c1ccc(Br)cc1)NC1CCCCC1`, “inactive”; for `COc1ccc(C(=O)COC(=O)CCCC(=O)Nc2cc(C(F)(F)F)ccc2Cl)cc1`, 2.13 µM (active).
In the case of `COc1ccc(S(=O)(=O)N2CCCCC2)cc1C(=O)NC1CCS(=O)(=O)C1` (stereo unspecified), the Potency entry is “inactive”.
On the same count and under the same terms, as for `COc1ccc(CNC(=O)CN(Cc2ccccc2Cl)C(=O)c2csnn2)cc1`, the entry is “inactive”; as for `COc1cc(OC)cc(C(=O)Nc2nnc(SCC(=O)NCC3CCCO3)s2)c1` (stereo unspecified), 15.1 µM (active).
`COc1cc(C(=O)NCC2(c3ccccc3)CCCC2)ccc1OC(C)C`: the Potency result was “inactive”.
`COc1ccc(C(=O)/C=C/Nc2ccccn2)cc1`: the Potency was 0.107 µM (active).

The record behind these values is PubChem BioAssay AID588342 (National Center for Advancing Translational Sciences (NCATS), 2011).
